# Results filed as inconclusive are left out. Calls of active or inactive are those of the source. Calls come from the whole dose curve; as a rule, active = well fitted cell-killing curve with a large enough effect; inconclusive = small, poorly fitted or top-dose-only effect, or effect the other way; inactive = flat fitted curve, though single readings scatter.
# Experiment: Cell viability assay in S16 Pmp22-HiBiT cells - Confirmatory screen
# Settings: S16 Schwann Pmp22-HiBiT viability, CellTiter-Glo, 24 h; series mostly up to 27.9 µM; activity change, negative = viability loss: at the top concentration
# Source text: Assay Provider: Jim Inglese Ph.D. National Center for Advancing Translational Science, National Institutes of Health, Rockville, MD CMT is a heterogeneous group of neurological disorders that affect approximately 1 in 2,500 people. In particular, the most common form of CMT, CMT1A is genetically linked to the duplication of the PMP22 gene which leads to Schwann cell overexpression, thus manifesting itself as a typical case of dose-sensitive diseases. To identify small molecule compounds that can mediate the expression of PMP22 we developed a phenotypic assay screening strategy by utilizing genome editing techniques to construct Schwann cell lines containing novel reporter technology to monitor the transcriptional or translational regulation of PMP22. For high sensitivity we use a bioluminescent reporter system embedded in the 3' UTR of the PMP22 gene (S16(c9) Pmp22-F2sN) to identify compounds that inhibit gene expression. […] We can further discriminate the effect of all transcriptionally active molecules on PMP22 translation or stability with an assay that incorporates a short NLuc peptide (HiBiT) at the C-terminus of expressed PMP22 (S16(f8) PMP22-HiBiT) allowing alpha complementation and luminescence detection of membrane-associated PMP22 protein. These assays were screened against the NCATS Sytravon Library Collection. Miniaturization of these assays to 1536-well plate format for quantitative high throughput screening (qHTS) yielded rich data sets immediately from the qHTS assay (S16(c9) Pmp22-F2sN), when compared with data from a cell viability assay (Cell TiterGlo) to identify compounds that decreased the output signals through cellular toxicity to streamline the selection process of actives for subsequent characterization using the HiBiT assay (S16(f8) PMP22-HiBiT).
# Cell viability assay in S16 Pmp22-HiBiT cells PROTOCOL TABLE (format as described by Inglese J, Shamu CE and Guy RK. 2007) SEQUENCE No. (e.g., 1, 2, 3, etc.); PARAMETER (e.g., Cells, Incubation, Reagent, etc.); VALUE and DESCRIPTION. 1. Cells. Add 500-1,000 cells in 4 uL in growth media (DMEM High Glucose, No Phenol Red media + 10% heat-inactivated FBS + 1% Pen/Strep supplemented media) per well into Greiner 1536-well white/solid bottom high base, TC-treated plates. 2. Compounds. Library compounds and controls added at 23nL per well, transferred by Pin Tool. 3. Incubation. Incubate plates at 37C, 5% CO2, 95% RH for 24 h. 4. Reagent. Add 3uL CellTiter-Glo per well of Greiner 1536-well plates. 5. Incubation. Incubate plates at room temperature for 15 min., protect from light. 6. Detector. Luminescence measured using CCD-based camera (Viewlux). NOTES (numbers refer to Sequence numbers above; values are from representative experiments) 6. Luminescence Read: Clear filter; Exposure = 1 sec, Gain = High, Speed = Slow, Binning = 2X REFERENCES: 1. Inglese J, Shamu CE and Guy RK, Reporting data from high throughput screening of small molecule libraries, Nature Chemical Biology, 2007, 3(8): 438-441. doi.org/10.1038/nchembio0807-438 2. Yasgar A, Shinn P, Jadhav A, Auld DS, Michael S, Zheng W, Austin CP, Inglese J and Simeonov A, Compound Management for Quantitative High-Throughput Screening. J. Assoc. Lab. Auto., 2008, 13: 79-89. doi: 10.1016/j.jala.2007.12.004
SMILES,"activity change, negative = viability loss",Potency
Cc1ccc(S(=O)(=O)c2nnn3c2nc(NC2CCCCCC2)c2sccc23)cc1C,-25.6% (inactive),–
CCCN1CCN(CCCNC(=O)Cn2c(-c3cccs3)cc3ccccc32)CC1,-7.46% (inactive),–
Cc1ccc(CN2C(=O)C(O)(c3c(C)[nH]c4ccccc34)c3ccccc32)cc1 (configuration not stated),27.9% (inactive),–
COc1ccc(Br)cc1CC1C(=O)Nc2ccccc21 (configuration not stated),-2.78% (inactive),–
Cc1ccc(OCC(=O)Nc2ccc3nc(SCC(=O)N4CCc5ccccc54)sc3c2)cc1,-19.9% (inactive),–
CCCCCS(=O)(=O)c1oc(-c2cccs2)nc1S(=O)(=O)c1ccc(C)cc1,–,18.2 µM (active)
Cc1cccc(-n2c(=O)c3c(c4cc(C)ccc4n3C)n(CC(=O)NCCC3=CCCCC3)c2=O)c1,-5.38% (inactive),–

# From PubChem BioAssay AID1508648 (National Center for Advancing Translational Sciences (NCATS), 2021)
